We go through 13 molecules from PubChem BioAssay (Tox21).

Unmarked numbers belong to inactive results. Calls of active or inactive are those of the source. Unless noted, calls come from the whole dose curve; as a rule, active = well fitted curve in the direction sought with a large enough effect in the repeat runs; inconclusive = weak or mixed curves; inactive = no such curve, though single readings can be large; an effect the other way counts as inactive or inconclusive.

Experiment [1] is described as follows: qHTS assay to identify small molecule antagonists of the glucocorticoid receptor (GR) signaling pathway - cell viability counter screen (AID 720693). Note: nearly all actives have a fitted effect of over 55% in size.
Experiment [2] is described as follows: qHTS assay for identifying genotoxic compounds that show differential cytotoxicity against isogenic chicken DT40 cell lines with known DNA damage response pathways - wild type cell line (AID 743012). Note: nearly all actives have a fitted effect of over 60% in size. Note: potency is the fitted concentration of half-maximal effect. The method in brief: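 Cytotoxicity in repair-proficient parental chicken DT40 cells serves as the comparator for Rad54/Ku70- and Rev3-deficient lines. Cells were exposed to compounds for 40 h at 37 C/5% CO2, and ATP-based luminescence (CellTiter-Glo) measured viability.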

Experiment [3] can be described thus: qHTS assay for identifying genotoxic compounds that show differential cytotoxicity against isogenic chicken DT40 cell lines with known DNA damage response pathways - Rev3 mutant cell line (AID 743014). Note: nearly all actives have a fitted effect of over 55% in size. Note: potency is the fitted concentration of half-maximal effect.
Experiment [4] can be described thus: qHTS assay for identifying genotoxic compounds that show differential cytotoxicity against isogenic chicken DT40 cell lines with known DNA damage response pathways - Rad54/Ku70 mutant cell line (AID 743015). Note: nearly all actives have a fitted effect of over 60% in size. Note: potency is the fitted concentration of half-maximal effect.
Experiment [5] is described as follows: qHTS assay to identify small molecule antagonists of the androgen receptor (AR) signaling pathway - cell viability counter screen (AID 743033; note: nearly all actives have a fitted effect of over 45% in size; note: potency is the fitted concentration of half-maximal effect).
Experiment [6] deals with Estrogen receptor (Homo sapiens) (UniProt P03372). Nature of the experiment: qHTS assay to identify small molecule antagonists of the estrogen receptor alpha (ER-alpha) signaling pathway (AID 743069; active = well fitted curve in the direction sought with a large enough effect in the signal ratio in the repeat runs, not every such curve was filed as active; inconclusive = weak or mixed curves, or effect the other way; inactive = no such curve, though single readings can be large or run the other way; the % refers to the signal ratio; note: potency is the fitted concentration of half-maximal effect). The method in brief: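 Antagonist mode: compounds in DMSO were co-added with 17beta-estradiol to ER-alpha-bla HEK293 cells (2% charcoal-stripped serum) and left 18 h at 37C. Reporter inhibition was measured as FRET fluorescence after 2 h LiveBLAzer substrate at room temperature.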
Chain of Estrogen receptor (Homo sapiens) (P03372 whole entry, looked up): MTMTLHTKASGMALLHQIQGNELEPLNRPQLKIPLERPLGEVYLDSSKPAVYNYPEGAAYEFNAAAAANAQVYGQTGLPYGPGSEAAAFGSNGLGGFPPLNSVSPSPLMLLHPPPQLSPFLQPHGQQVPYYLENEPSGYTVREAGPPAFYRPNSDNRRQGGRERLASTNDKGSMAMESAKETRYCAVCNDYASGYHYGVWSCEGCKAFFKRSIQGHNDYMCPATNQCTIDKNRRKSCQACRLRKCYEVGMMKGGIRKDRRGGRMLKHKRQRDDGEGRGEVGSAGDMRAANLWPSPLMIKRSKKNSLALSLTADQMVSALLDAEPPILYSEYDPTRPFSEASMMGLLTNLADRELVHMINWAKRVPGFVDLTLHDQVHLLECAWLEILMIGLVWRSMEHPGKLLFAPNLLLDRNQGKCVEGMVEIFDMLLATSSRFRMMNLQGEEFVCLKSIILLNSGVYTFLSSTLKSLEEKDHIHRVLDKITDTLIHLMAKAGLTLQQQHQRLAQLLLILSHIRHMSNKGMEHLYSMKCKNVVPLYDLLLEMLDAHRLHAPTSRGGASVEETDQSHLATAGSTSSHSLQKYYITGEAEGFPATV

Experiment [7] is described as follows: qHTS assay to identify small molecule antagonists of the estrogen receptor alpha (ER-alpha) signaling pathway - cell viability counter screen (AID 743074; calls by dose curve;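 note: HEK293 cells carrying ER-alpha-UAS-bla reporter stimulated with 17beta-estradiol; nearly all actives have a fitted effect of over 45% in size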).
The target in experiment [8] is Estrogen receptor (Homo sapiens) (UniProt P03372). Nature of the experiment: qHTS assay to identify small molecule agonists of the estrogen receptor alpha (ER-alpha) signaling pathway (AID 743075; calls by dose curve;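 note: HEK293 GripTite cells with ER-alpha and UAS-driven beta-lactamase reporter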; note: potency is the fitted concentration of half-maximal effect).
Experiment [9] shares this target. Kind of experiment: qHTS assay to identify small molecule agonists of the estrogen receptor alpha (ER-alpha) signaling pathway using the BG1 cell line (AID 743079). Note: nearly all actives have a fitted effect of over 20% in size. Note: potency is the fitted concentration of half-maximal effect.
Experiment [10] is described as follows: qHTS assay to identify small molecule antagonists of the estrogen receptor alpha (ER-alpha) signaling pathway using the BG1 cell line (AID 743080; calls by dose curve;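 note: BG1 cells stimulated with 17beta-estradiol alongside compound; series mostly up to about 70 µM; nearly all actives have a fitted effect of over 25% in size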). The procedure, abridged:
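Quantitative HTS on the Tox21 10K library: BG1 cells with endogenous ER-alpha and ERE-luciferase reporter, 17beta-estradiol stimulation, 21.5 h compound exposure, luminescence endpoint with parallel fluorescence cytotoxicity counter-read.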

Experiment [11] is described as follows: qHTS assay to identify small molecule antagonists of the estrogen receptor alpha (ER-alpha) signaling pathway using the BG1 cell line - cell viability counter screen (AID 743081).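 Note: compound given together with 17beta-estradiol as the ER stimulus; series mostly up to about 70 µM; nearly all actives have a fitted effect of over 45% in size.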
A further experiment has as its target Aromatase (Homo sapiens) (UniProt P11511). Nature of the experiment: qHTS assay to identify aromatase inhibitors (AID 743083). For activity, negative = inhibition: series mostly up to about 70 µM. Note: nearly all actives have a fitted effect of over 55% in size. Note: potency is the fitted concentration of half-maximal effect.
Experiment [12] in a line: qHTS assay to identify small molecule antagonists of the androgen receptor (AR) signaling pathway using the MDA cell line - cell viability counter screen (AID 743041; note: nearly all actives have a fitted effect of over 45% in size). The procedure, abridged:
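Viability read by CellTiter-Fluor fluorescence in the same wells as the antagonist screen, added after 15.5 h of a 16 h, 37C exposure. Human breast carcinoma MDA-kb2 AR-luc cells, compounds co-dosed with agonist R1881.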

Experiment [13] has as its system thyroid hormone receptor (rat, GH3 cells). Kind of experiment: qHTS assay to identify small molecule agonists of the thyroid receptor (TR) signaling pathway (AID 743066; calls by dose curve).
The nature of experiment [14]: qHTS assay to identify small molecule antagonists of the thyroid receptor (TR) signaling pathway (AID 743065). For activity, negative = inhibition: series mostly up to about 70 µM. Note: nearly all actives have a fitted effect of over 55% in size. Note: potency is the fitted concentration of half-maximal effect. The method in brief:
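Antagonism measured as loss of luciferase signal in GH3 cells stably carrying a TRE-luciferase reporter, co-treated with compound and T3 (1 nM final) for 23.5 h at 37 C. Viability was read in the same well by CellTiter-Fluor.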

The nature of experiment [15]: qHTS assay to identify small molecule antagonists of the thyroid receptor (TR) signaling pathway - cell viability counter screen (AID 743064). Note: nearly all actives have a fitted effect of over 50% in size. The procedure, abridged:
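Viability of T3-stimulated (1 nM final) GH3.TRE-Luc cells is measured by CellTiter-Fluor fluorescence after 23.5 h compound exposure at 37 °C plus 30 min reagent incubation.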

The target in experiment [16] is Androgen receptor (Homo sapiens) (UniProt P10275). Nature of the experiment: qHTS assay to identify small molecule antagonists of the androgen receptor (AR) signaling pathway using the MDA cell line (AID 743042; note: nearly all actives have a fitted effect of over 55% in size). The method in brief:
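Antagonist mode: compounds plus R1881 agonist added to MDA-kb2 AR-luc cells, incubated 16 h at 37C. Luciferase reporter luminescence quantified, with multiplexed CellTiter-Fluor readout for cell viability.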

Experiment [17] shares this target. Kind of experiment: qHTS assay to identify small molecule antagonists of the androgen receptor (AR) signaling pathway (AID 743035; active = well fitted inhibition curve with a large enough effect in the signal ratio in the repeat runs, not every such curve was filed as active; inconclusive = weak or mixed curves, or effect the other way; inactive = no such curve, though single readings can be large or run the other way; the % refers to the signal ratio). The method in brief: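 Steps: seed AR-UAS-bla GripTite HEK293 cells, incubate 4 h at 37C; pin in test compound, then add agonist R1881; incubate 16 h at 37C; add LiveBLAzer B/G FRET substrate, 2 h at room temperature; read fluorescence.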

For experiment [18] the target is unchanged. Nature of the experiment: qHTS assay to identify small molecule agonists of the androgen receptor (AR) signaling pathway (AID 743036; active = well fitted activation curve with a large enough effect in the signal ratio in the repeat runs, with a control signal flat, not every such curve was filed as active; inconclusive = weak or mixed curves, or effect the other way; inactive = no such curve, though single readings can be large or run the other way; the % refers to the signal ratio). The procedure, abridged: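 Screening used 2,000 AR-bla HEK293 cells per well, treated 16 h at 37C with test compounds in DMSO alongside positive and DMSO-only controls; beta-lactamase activity was then read by LiveBLAzer B/G FRET fluorescence after 2 h at room temperature.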

Experiment [19] has the same target. Kind of experiment: qHTS assay to identify small molecule agonists of the androgen receptor (AR) signaling pathway using the MDA cell line (AID 743040; note: nearly all actives have a fitted effect of over 20% in size). The procedure, abridged:
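Luciferase agonist assay: 16 h compound exposure at 37C without CO2 in MDA-kb2 AR-luc cells, whose MMTV promoter responds to both AR and GR. Luminescence measured after 30 min room-temperature incubation with ONE-Glo.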
% is set by controls: 0 for no effect and ±100 for the full control effect.

Chain of Androgen receptor (Homo sapiens) (P10275 whole entry, looked up): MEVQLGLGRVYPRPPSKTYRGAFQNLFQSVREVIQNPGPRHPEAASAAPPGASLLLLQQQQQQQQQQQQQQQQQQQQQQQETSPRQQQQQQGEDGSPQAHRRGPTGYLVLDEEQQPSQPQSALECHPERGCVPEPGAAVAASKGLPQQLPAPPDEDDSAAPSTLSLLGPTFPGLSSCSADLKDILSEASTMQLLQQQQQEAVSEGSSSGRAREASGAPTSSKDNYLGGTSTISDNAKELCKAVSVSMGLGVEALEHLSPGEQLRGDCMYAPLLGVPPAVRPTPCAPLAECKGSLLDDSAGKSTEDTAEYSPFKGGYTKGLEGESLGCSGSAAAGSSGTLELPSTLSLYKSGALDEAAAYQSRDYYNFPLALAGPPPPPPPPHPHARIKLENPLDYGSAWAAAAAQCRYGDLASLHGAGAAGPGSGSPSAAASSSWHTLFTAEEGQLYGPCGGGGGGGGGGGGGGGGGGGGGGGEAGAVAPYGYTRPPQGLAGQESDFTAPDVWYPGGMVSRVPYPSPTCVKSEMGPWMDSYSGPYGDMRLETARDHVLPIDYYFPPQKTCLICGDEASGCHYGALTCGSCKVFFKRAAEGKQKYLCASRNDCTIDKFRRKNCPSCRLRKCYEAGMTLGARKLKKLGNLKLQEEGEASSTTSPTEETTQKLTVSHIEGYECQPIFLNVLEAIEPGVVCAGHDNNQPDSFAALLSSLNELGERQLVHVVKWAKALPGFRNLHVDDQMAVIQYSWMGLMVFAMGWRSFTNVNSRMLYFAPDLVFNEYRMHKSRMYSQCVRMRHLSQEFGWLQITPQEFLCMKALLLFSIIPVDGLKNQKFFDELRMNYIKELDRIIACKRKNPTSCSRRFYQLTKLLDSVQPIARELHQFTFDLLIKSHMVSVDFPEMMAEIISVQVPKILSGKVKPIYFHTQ
Chain of Aromatase (Homo sapiens) (P11511 whole entry, looked up): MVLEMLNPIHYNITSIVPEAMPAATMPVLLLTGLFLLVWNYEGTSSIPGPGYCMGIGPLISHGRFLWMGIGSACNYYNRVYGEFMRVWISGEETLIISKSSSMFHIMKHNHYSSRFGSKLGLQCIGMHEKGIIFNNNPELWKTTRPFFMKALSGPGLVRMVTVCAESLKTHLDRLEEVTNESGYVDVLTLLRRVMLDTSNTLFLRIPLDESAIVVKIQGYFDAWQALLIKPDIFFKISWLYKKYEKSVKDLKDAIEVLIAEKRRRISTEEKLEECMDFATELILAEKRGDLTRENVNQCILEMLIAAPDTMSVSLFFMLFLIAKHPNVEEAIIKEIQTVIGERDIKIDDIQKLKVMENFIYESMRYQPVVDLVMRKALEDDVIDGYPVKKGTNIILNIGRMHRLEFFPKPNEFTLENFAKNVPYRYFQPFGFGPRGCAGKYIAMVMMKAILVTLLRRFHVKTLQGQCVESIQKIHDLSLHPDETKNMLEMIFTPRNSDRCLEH

As for `C[N+]1(CC2COC(c3ccccc3)(C3CCCCC3)O2)CCCCC1` (configuration not stated), the Potency result in [1], in experiment [5], in experiment [6], in experiment [7], in experiment [8] and in experiment [9] was “inactive” throughout. Also, the Potency entry (in [10]; in [11]; with Aromatase (Homo sapiens)) was “inactive” each time. Moreover, the results for the Potency in [2], in experiment [3] and in experiment [4] were 2.66 µM (active), 3.76 µM (active) and 5.31 µM (active), respectively.
`COc1cc2c(cc1OC)C(C(C(=O)N(CCc1ccc(OC)c(OC)c1OC)CCc1ccc(OC)c(OC)c1OC)c1ccccc1)=NCC2` (configuration not stated): the Potency result (in experiment [1]; in experiment [5]; in experiment [12]; in experiment [13]; in experiment [7]; with Aromatase (Homo sapiens)) was “inactive” throughout. Besides, the Potency is 6.68 µM (active) in experiment [2], 10.6 µM (active) in [3] and 11.9 µM (active) in experiment [4].
Regarding `O=[N+]([O-])c1cccc(S(=O)(=O)O)c1`, the Potency entry in [1], in experiment [2], in [3], in [4], in experiment [5] and in [12] was “inactive” each time. In addition, the Potency result (in experiment [14]; in [13]; in [7]; in experiment [11]; with Aromatase (Homo sapiens)) was “inactive” each time.
On to `COc1cccc(N(C)C(=S)Oc2ccc3c(c2)CCCC3)n1`, for which the Potency result in experiment [1], in experiment [12], in experiment [15], in [13], in [8] and in experiment [11] was “inactive” each time. Besides, the Potency result with Aromatase (Homo sapiens) was “inactive”. Further, the Potency in experiment [2], in experiment [3] and in experiment [4] was 26.6 µM (active) in each case.
As for `C/C=C/C(=O)CC`, the Potency result in [1], in experiment [2], in experiment [3], in experiment [4], in experiment [5] and in experiment [12] was “inactive” throughout. The Potency result (in experiment [14]; in experiment [9]; in experiment [10]; in experiment [11]; in the experiment with Aromatase (Homo sapiens)) was “inactive” each time. For the same molecule, the activation was 0.0391% [at 18 µM] in [13] and -0.96% [at 14.9 µM] in experiment [8]. Further, in [6], the activity, negative = inhibition is 9.39% [at 15 µM]. The activity, negative = cytotoxicity in [7] is -6.1% [at 15 µM].
In the case of `COc1ccc(C(=O)c2ccc(OC)cc2O)c(O)c1`, the Potency entry in experiment [1], in [2], in experiment [3], in experiment [4], in [12] and in experiment [16] was “inactive” in each case. Moreover, the Potency result (in experiment [14]; in [13]; in experiment [6]; in experiment [7]; in [11]; with Aromatase (Homo sapiens)) was “inactive” each time. For the same molecule, the Potency in experiment [8] was 8.77 µM [fluorescent] (active); in experiment [9], 30.9 µM (active).
For `CC(CSC(=O)c1ccccc1)C(=O)N1C[C@@H](Sc2ccccc2)C[C@H]1C(=O)O` (some centres not stated), the Potency entry in experiment [1], in [2], in [3], in experiment [4], in [12] and in experiment [15] was “inactive” throughout. Moreover, the Potency result in experiment [14], in experiment [13], in [6], in [7], in experiment [8] and in [9] was “inactive” each time. Also, the Potency entry (in experiment [10]; in experiment [11]; with Aromatase (Homo sapiens)) was “inactive” throughout.
For `C=CC(=O)OCCOCCOC(=O)C=C`, the Potency entry in [1], in [13] and in experiment [8] was “inactive” each time. Also, the Potency is 9.73 µM (active) in [2]; 6.14 µM (active) in experiment [3]; 9.73 µM (active) in experiment [4]; 39.1 µM (active) in experiment [5]; 68.9 µM (active) in experiment [14]; 61.9 µM [inconclusive] (active) in experiment [6]. Moreover, the values for the Potency (in experiment [9]; with Aromatase (Homo sapiens)) were 6.14 µM (active) and 13.7 µM (active), respectively.
Turning to `CNC(=O)CN(CCN(CCN(CC(=O)[O-])CC(=O)NC)CC(=O)[O-])CC(=O)[O-].O.[Gd+3]`, the Potency result in experiment [1], in experiment [2], in [3], in experiment [4], in [5] and in experiment [12] was “inactive” in each case. Besides, the Potency entry in experiment [13], in [6], in [7], in [8], in experiment [9] and in experiment [10] was “inactive” throughout. In addition, the Potency entry (in experiment [11]; with Aromatase (Homo sapiens)) was “inactive” throughout.
For the molecule `CCCCCCCCCOS(=O)(=O)O`, the Potency result in experiment [1], in experiment [2], in experiment [3], in [4], in [5] and in [12] was “inactive” in each case. For the same molecule, the Potency entry in experiment [14], in experiment [13], in experiment [6], in experiment [7], in [8] and in experiment [10] was “inactive” each time. Besides, the Potency result (in experiment [11]; with Aromatase (Homo sapiens)) was “inactive” in each case. Besides, the Potency in [9] was 34.4 µM (active).
As to `O=C(OCCCCCCOC(=O)c1ccccc1)c1ccccc1`, the Potency entry in [1], in experiment [12], in experiment [15], in [14], in experiment [13] and in experiment [6] was “inactive” in each case. The Potency result (in experiment [7]; in experiment [8]; in experiment [10]; in [11]; in the experiment with Aromatase (Homo sapiens)) was “inactive” in each case. The Potency is 61.1 µM (active) in experiment [2], 61.1 µM (active) in experiment [3], 54.5 µM (active) in experiment [4] and 43.3 µM (active) in experiment [9].
On to `COc1cc(Cl)ccc1Oc1ccc(Cl)cc1Cl`, for which the Potency entry in [1], in [2], in experiment [3], in experiment [4], in experiment [5] and in experiment [12] was “inactive” in each case. For the same molecule, the Potency entry (in [13]; in experiment [7]; in experiment [8]; in [9]; in experiment [11]; with Aromatase (Homo sapiens)) was “inactive” each time. Moreover, the Potency in experiment [14] is 52.9 µM (active).
For `O=C1OC(CN2CCOCC2)CN1/N=C/c1ccc([N+](=O)[O-])o1` (configuration not stated), the Potency entry in experiment [1], in experiment [2], in experiment [3], in experiment [5], in [17] and in experiment [18] was “inactive” in each case. The Potency result in experiment [19], in [12], in [16], in [14], in [13] and in experiment [6] was “inactive” in each case. For the same molecule, the Potency entry (in experiment [7]; in experiment [8]; in [9]; in experiment [10]; in experiment [11]; in the experiment with Aromatase (Homo sapiens)) was “inactive” in each case.
